Screening results (PubChem BioAssay)
The list is not random: actives were taken first. Their share in the collection is about 3.2%.
Y pestis TopoI – Y. pestis Topo-I inhibition via cleavage products. Y. pestis Topo-I cleavage product accumulation, plate reader. activity, % at 10 µM. 0.064% of 360,000 active; in the data active = activity above about 50%, passing the limit was not always enough
Mtb FBA inh – inhibitors of M. tuberculosis fructose-bisphosphate aldolase | P9WQA3 | purified M. tuberculosis FBA, fluorescence read-out | inhibition, % at 1 µM | 2.3% of 360,000 active; in the data active = inhibition above about 27%
PrPC TRFRET – reduces human prion protein on the cell surface | cell surface PrPC, TR-FRET read-out | inhibition, % at 13.8 µM | 0.43% of 370,000 active; in the data active = inhibition above about 24%
TcdB GH inh – inhibitors of Clostridioides difficile toxin B glycohydrolase. P18177. TcdB glycohydrolase enzymatic assay, plate reader. inhibition, % at 9.99 µM. 0.24% of 350,000 active. AID 652162; in the data active = inhibition above about 10%
GDH-TPI inh – inhibits GDH-TPI coupling enzymes, artifact for Mtb FBA screen | GDH-TPI coupled enzyme counterscreen, NADH absorbance | inhibition, % at 4.8 µM | 1.2% of 360,000 active; in the data active = inhibition above about 30%
Large screens that a line does not name were inactive.

CN(C)CC(=O)N[C@@H]1CC[C@H](CCNS(=O)(=O)c2ccccc2)O[C@@H]1CO	none (no result: Y pestis TopoI, Mtb FBA inh, PrPC TRFRET, GDH-TPI inh)
COc1ccc(OC)c(CCNC(=O)c2ccc3c(c2)N(Cc2ccccc2)CCS3)c1	none
C[C@H](CO)N1C[C@H](C)[C@@H](CN(C)Cc2ccc(C(=O)O)cc2)Oc2c(NS(C)(=O)=O)cccc2C1=O	none (no result: Y pestis TopoI, Mtb FBA inh, PrPC TRFRET, GDH-TPI inh)
Cn1c(=O)c2cc(NC(=O)Cc3cccc4ccccc34)ccc2n1-c1ccccc1	none
COc1ccc(/C=N/N=C2/NC(=O)C(CC(=O)O)S2)cc1OCc1ccccc1Cl (stereo unspecified)	GDH-TPI inh 45.8 (no result: TcdB GH inh)
Cc1ccc(S(=O)(=O)Nc2cccc3c2O[C@H](CN(C)Cc2ccncc2)[C@@H](C)CN([C@H](C)CO)C3=O)cc1	none (no result: Y pestis TopoI, Mtb FBA inh, PrPC TRFRET, GDH-TPI inh)
O=C(Nc1cccc(C(F)(F)F)c1)/C(=C\c1ccco1)NC(=O)c1cccs1	GDH-TPI inh 35
NC(=S)NN=Cc1ccc(-c2ccc(S(=O)(=O)Nc3ncccn3)cc2)o1	GDH-TPI inh 33
C=CCn1c(O)c(N=NC(=O)CNC(=O)/C=C/c2ccco2)c2ccccc21	GDH-TPI inh 35 (no result: TcdB GH inh)
COc1ccc(CN(C)C[C@H]2OCCCC[C@H](C)Oc3ccc(NC(=O)NC4CCCCC4)cc3C(=O)N([C@H](C)CO)C[C@@H]2C)cc1	none (no result: Y pestis TopoI, Mtb FBA inh, PrPC TRFRET, GDH-TPI inh)
C[C@@H]1CCCCO[C@@H](CN(C)Cc2ccccc2)[C@H](C)CN([C@H](C)CO)C(=O)c2cc(NC(=O)NC3CCCCC3)ccc2O1	none (no result: Y pestis TopoI, Mtb FBA inh, PrPC TRFRET, GDH-TPI inh)
CS(=O)(=O)Nc1ccc(C2=NN(C(=O)C3CCCCC3)C(c3cccs3)C2)cc1 (stereo unspecified)	Mtb FBA inh active (no result: TcdB GH inh)
CCOc1ccc(-c2cc(C)[n+](CCc3ccc(OC)c(OC)c3)c(-c3ccc(OCC)cc3)c2)cc1	GDH-TPI inh 31
CNc1cnc(-c2ccc(O)c(OC)c2)cn1	none
C[C@@H]1CN([C@H](C)CO)C(=O)c2cccc(NC(=O)C3CCOCC3)c2O[C@@H]1CN(C)C(=O)Nc1ccc(C(F)(F)F)cc1	none (no result: Y pestis TopoI, Mtb FBA inh, PrPC TRFRET, GDH-TPI inh)
O=C(O)C[C@@H]1C[C@@H]2c3cc(NC(=O)NC4CCCC4)ccc3O[C@@H]2[C@@H](CO)O1	none (no result: Y pestis TopoI, Mtb FBA inh, PrPC TRFRET, GDH-TPI inh)
CCn1c(O)c(/C=N/NC(=O)c2ccccc2)c(=O)[nH]c1=S	GDH-TPI inh 32.4
CN(C)c1ccc(Cl)c(NC(N)=S)c1	TcdB GH inh 27
COc1ccc(/C=C(/NC(=O)c2ccccc2)c2nc3ccccc3[nH]2)cc1OC	GDH-TPI inh 42 (no result: TcdB GH inh)
Cn1c(NC(=O)/C=C/c2ccco2)cc(=O)n(C)c1=O	GDH-TPI inh 31.0
O=C(Cc1ccncc1)NCC[C@H]1CC[C@H](NC(=O)C2CCCC2)[C@@H](CO)O1	none (no result: Y pestis TopoI, Mtb FBA inh, PrPC TRFRET, GDH-TPI inh)
CCOc1cccc(/C=C2/NC(=O)N(CC(=O)Nc3cccc(C)c3)C2=O)c1O	none
CS(=O)(=O)Nc1ccc(C2=NN(S(C)(=O)=O)C(c3ccccc3)C2)cc1 (stereo unspecified)	Mtb FBA inh 132 (no result: TcdB GH inh)
CC1(C)Cc2nc(NCCCO)c(C#N)cc2CO1	Mtb FBA inh 112 (no result: TcdB GH inh)
CN1CCN(C(=O)C[C@@H]2CC[C@H]3[C@@H](COC[C@@H](O)CN3S(=O)(=O)c3cccc(F)c3)O2)CC1	none (no result: Y pestis TopoI, Mtb FBA inh, PrPC TRFRET, GDH-TPI inh)
O=c1oc(-c2ccc(O)c(O)c2)cc2cccc(O)c12	none
O=C(O)c1ccc(/C=N/NC(=O)c2ccc(NS(=O)(=O)c3cccs3)cc2)cc1	GDH-TPI inh 74
CCOC(=O)c1ccc(NC(=O)CC2S/C(=N/N=C/c3c[nH]c4ccccc34)NC2=O)cc1 (stereo unspecified)	GDH-TPI inh 32 (no result: TcdB GH inh)
COc1cccc(C(=O)N2C[C@H]3[C@@H](c4ccccc42)[C@H](CO)N3C(C)=O)c1	none (no result: Y pestis TopoI, Mtb FBA inh, PrPC TRFRET, GDH-TPI inh)
Cc1ccc(C(=O)Nc2cc(=O)n(C)c(=O)n2C)o1	GDH-TPI inh 32.5 (no result: TcdB GH inh)
CC(C)NC(=O)c1cc2c(=O)n3ccccc3nc2s1	none
C/C=C(\C)C(=O)OC1c2c(ccc3ccc(=O)oc23)OC(C)(C)C1OC(C)=O (stereo unspecified)	none (no result: TcdB GH inh)
Cc1cc2[nH]c(=O)c(=O)[nH]c2cc1S(=O)(=O)NCC(C)c1ccccc1 (stereo unspecified)	none
C[C@H]1CCCCO[C@@H](CN(C)C(=O)NC2CCCCC2)[C@@H](C)CN([C@@H](C)CO)C(=O)c2cc(NS(=O)(=O)c3cn(C)cn3)ccc2O1	none (no result: Y pestis TopoI, Mtb FBA inh, PrPC TRFRET, GDH-TPI inh)
CC(C)(C)c1cc[n+](-c2[nH]c(=O)sc2/C=N/N=C(\[O-])c2cccnc2)cc1	GDH-TPI inh 32
CCN(C(=O)COC(=O)c1cccnc1SC)C1CCS(=O)(=O)C1 (stereo unspecified)	none
CCN(CC)S(=O)(=O)c1ccc(C(=O)NCc2ccc3c(c2)OCO3)cc1	none
COCCCn1c(C)nc2c(c1=O)c1nc3ccccc3nc1n2CCc1ccccc1	Mtb FBA inh 36 (no result: PrPC TRFRET, TcdB GH inh)
CC(=O)c1ccc(Nc2c3c(nc4ccccc24)CCCC3)cc1	GDH-TPI inh 37
Cc1ccc2cc3cc(C(=O)NCCCN4CCCC4)oc3nc2c1	Mtb FBA inh 127.2, GDH-TPI inh 38.5
C[C@@H]1CN([C@@H](C)CO)C(=O)c2cc(NC(=O)CCN3CCOCC3)ccc2O[C@H]1CN(C)Cc1ccc(-c2ccccc2)cc1	none (no result: Y pestis TopoI, Mtb FBA inh, PrPC TRFRET, GDH-TPI inh)
COc1ccc(/C=N/n2c(=O)[nH]c3c([nH]c4ccc(F)cc43)c2=O)cc1CN1CCCCC1	Mtb FBA inh 82
COc1ccc(C(=O)/C=C/Nc2c(C)n(C)n(-c3ccccc3)c2=O)cc1OC	GDH-TPI inh 35 (no result: TcdB GH inh)
Nc1c(C(=O)OC2CCCCC2)c2nc3ccccc3nc2n1CC1CCCO1 (stereo unspecified)	Mtb FBA inh 149 (no result: TcdB GH inh)
